Test results: the supplement of paper PMC11732987, “Enantioselective OTUD7B fragment discovery through chemoproteomics screening and high-throughput optimisation” (Communications Chemistry, 2025)

Tests used:
Assay in all cases: log2 ratio of Biotin-Ahx-Ub-VS probe labelling (fragment/DMSO); higher = less target engagement (more negative = stronger competition), active = hit call of the paper (q ≤ 0.05, log2 ratio ≤ -1)
Conditions in all cases: compound concentration: 200 uM; treatment time: 3 h
USP34 = USP34 (UniProt Q70CQ2)
Procedure, shortened: (§1)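 Each value is an average log2 ratio of fragment to vehicle, tested by unpaired t-test. The underlying Spectronaut label-free quantities were global-median-normalised, and only proteins with ≥2 unique peptides were included. Triplicate HEK293T lysate samples (495 µg) were exposed to fragment at 200 µM or vehicle for 3 h, then to Biotin-Ahx-Ub-VS at 0.5 µM final for 1 h, before NeutrAvidin enrichment of labelled DUBs, LysC and trypsin digestion, and diaPASEF LC-MS/MS.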

USP36 = molecular target: T1, USP36 (UniProt Q9P275)
T1 sequence (whole entry): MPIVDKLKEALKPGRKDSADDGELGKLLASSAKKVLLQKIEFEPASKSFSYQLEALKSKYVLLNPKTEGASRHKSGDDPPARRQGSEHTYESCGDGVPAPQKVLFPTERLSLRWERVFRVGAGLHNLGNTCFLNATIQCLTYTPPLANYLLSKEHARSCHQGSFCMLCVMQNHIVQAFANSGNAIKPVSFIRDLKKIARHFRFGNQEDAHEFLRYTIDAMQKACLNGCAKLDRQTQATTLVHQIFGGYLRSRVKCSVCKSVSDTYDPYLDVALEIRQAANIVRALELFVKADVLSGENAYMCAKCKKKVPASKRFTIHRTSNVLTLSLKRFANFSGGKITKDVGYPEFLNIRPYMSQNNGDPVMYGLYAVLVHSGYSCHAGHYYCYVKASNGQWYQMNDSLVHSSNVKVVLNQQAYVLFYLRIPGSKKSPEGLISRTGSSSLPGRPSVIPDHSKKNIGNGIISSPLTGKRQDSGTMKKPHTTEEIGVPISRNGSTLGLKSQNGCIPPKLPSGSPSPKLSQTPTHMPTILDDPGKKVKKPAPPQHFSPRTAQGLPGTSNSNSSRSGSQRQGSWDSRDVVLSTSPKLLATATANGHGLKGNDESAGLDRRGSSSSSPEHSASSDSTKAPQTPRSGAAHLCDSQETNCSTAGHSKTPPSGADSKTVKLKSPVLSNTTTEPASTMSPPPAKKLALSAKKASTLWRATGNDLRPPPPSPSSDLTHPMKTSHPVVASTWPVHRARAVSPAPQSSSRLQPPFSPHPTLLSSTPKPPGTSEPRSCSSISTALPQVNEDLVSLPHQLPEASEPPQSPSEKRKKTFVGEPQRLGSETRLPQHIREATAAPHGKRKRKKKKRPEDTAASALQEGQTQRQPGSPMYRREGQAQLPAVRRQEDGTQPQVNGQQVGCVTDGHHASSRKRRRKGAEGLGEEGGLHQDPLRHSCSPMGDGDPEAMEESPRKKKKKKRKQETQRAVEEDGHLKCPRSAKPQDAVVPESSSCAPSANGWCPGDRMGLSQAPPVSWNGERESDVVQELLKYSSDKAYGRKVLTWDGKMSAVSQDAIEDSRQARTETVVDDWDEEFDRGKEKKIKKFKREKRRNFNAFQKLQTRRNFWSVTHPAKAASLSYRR
Procedure, shortened: as §1

USP38 = molecular target: T2, USP38 (UniProt Q8NB14)
T2 sequence (whole entry): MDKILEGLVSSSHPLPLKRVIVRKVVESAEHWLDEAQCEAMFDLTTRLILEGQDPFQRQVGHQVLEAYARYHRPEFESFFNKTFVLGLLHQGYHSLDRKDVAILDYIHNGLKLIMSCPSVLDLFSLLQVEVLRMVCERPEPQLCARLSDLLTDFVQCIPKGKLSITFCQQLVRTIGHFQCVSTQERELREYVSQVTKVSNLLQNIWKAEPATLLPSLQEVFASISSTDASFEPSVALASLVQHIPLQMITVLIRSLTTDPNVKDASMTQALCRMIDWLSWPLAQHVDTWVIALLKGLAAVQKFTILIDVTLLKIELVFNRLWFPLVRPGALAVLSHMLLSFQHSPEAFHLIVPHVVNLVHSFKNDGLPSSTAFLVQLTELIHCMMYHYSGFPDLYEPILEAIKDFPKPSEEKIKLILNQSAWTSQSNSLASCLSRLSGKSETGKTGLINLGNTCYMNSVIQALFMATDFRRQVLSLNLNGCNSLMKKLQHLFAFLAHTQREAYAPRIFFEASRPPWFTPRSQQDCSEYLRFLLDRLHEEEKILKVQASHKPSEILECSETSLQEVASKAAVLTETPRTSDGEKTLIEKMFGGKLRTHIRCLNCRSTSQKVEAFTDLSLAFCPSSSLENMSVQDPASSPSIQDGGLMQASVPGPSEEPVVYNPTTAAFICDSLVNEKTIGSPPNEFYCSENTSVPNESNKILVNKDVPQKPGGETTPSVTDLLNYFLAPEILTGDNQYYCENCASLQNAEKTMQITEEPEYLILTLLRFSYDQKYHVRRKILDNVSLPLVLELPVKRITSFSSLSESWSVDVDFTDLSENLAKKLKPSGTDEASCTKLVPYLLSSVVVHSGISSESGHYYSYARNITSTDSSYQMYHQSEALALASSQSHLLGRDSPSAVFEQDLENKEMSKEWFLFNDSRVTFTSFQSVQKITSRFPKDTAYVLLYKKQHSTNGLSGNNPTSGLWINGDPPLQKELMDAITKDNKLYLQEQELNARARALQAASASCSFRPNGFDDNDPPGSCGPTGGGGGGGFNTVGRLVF
Procedure, shortened: as §1

USP39 = molecular target: T3, USP39 (UniProt Q53GS9)
T3 sequence (whole entry): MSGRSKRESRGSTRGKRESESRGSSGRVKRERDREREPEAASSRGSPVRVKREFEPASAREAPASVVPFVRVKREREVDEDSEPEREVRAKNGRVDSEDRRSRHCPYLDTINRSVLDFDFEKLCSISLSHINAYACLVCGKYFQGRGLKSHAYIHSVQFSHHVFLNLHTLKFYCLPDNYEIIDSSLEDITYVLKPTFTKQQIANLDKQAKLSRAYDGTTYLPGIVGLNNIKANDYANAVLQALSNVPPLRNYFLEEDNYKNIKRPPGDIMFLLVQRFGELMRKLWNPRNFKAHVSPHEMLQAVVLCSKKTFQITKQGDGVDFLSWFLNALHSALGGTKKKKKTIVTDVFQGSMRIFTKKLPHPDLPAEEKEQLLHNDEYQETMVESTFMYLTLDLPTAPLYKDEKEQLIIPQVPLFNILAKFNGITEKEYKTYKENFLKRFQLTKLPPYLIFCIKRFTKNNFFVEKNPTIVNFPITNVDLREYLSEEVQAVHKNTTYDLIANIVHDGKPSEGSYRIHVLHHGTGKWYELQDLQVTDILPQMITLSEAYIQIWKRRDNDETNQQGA
Procedure, shortened: as §1

USP4 = molecular target: T4, USP4 (UniProt Q13107)
T4 sequence (whole entry): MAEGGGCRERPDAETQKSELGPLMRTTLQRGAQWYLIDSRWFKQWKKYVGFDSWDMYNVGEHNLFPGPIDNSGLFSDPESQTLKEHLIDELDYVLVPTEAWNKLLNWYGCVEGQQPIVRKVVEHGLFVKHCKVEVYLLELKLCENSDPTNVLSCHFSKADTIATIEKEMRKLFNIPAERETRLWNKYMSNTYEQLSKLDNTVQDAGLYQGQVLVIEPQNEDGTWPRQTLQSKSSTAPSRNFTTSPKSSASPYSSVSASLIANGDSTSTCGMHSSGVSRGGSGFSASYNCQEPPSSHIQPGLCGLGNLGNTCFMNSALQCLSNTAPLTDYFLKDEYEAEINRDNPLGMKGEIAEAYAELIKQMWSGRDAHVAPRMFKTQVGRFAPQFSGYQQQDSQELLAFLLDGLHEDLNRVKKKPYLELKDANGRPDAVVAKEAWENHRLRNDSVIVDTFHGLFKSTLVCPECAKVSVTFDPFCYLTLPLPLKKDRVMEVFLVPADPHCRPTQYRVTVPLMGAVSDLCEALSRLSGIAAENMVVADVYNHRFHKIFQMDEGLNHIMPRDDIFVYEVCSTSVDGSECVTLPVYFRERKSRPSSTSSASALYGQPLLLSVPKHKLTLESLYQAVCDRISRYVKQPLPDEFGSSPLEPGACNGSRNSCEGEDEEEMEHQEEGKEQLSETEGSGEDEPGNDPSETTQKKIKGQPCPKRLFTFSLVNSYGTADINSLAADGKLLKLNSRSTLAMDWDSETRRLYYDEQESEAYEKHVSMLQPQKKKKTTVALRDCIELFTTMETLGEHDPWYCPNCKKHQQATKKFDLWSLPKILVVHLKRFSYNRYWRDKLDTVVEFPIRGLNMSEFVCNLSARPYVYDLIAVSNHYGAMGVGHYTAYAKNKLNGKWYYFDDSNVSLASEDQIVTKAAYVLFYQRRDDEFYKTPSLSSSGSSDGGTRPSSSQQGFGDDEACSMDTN
Procedure, shortened: as §1

Measured: log2 ratio of Biotin-Ahx-Ub-VS probe labelling

Sequence of USP34 (Q70CQ2 whole entry, the tested form may be a part): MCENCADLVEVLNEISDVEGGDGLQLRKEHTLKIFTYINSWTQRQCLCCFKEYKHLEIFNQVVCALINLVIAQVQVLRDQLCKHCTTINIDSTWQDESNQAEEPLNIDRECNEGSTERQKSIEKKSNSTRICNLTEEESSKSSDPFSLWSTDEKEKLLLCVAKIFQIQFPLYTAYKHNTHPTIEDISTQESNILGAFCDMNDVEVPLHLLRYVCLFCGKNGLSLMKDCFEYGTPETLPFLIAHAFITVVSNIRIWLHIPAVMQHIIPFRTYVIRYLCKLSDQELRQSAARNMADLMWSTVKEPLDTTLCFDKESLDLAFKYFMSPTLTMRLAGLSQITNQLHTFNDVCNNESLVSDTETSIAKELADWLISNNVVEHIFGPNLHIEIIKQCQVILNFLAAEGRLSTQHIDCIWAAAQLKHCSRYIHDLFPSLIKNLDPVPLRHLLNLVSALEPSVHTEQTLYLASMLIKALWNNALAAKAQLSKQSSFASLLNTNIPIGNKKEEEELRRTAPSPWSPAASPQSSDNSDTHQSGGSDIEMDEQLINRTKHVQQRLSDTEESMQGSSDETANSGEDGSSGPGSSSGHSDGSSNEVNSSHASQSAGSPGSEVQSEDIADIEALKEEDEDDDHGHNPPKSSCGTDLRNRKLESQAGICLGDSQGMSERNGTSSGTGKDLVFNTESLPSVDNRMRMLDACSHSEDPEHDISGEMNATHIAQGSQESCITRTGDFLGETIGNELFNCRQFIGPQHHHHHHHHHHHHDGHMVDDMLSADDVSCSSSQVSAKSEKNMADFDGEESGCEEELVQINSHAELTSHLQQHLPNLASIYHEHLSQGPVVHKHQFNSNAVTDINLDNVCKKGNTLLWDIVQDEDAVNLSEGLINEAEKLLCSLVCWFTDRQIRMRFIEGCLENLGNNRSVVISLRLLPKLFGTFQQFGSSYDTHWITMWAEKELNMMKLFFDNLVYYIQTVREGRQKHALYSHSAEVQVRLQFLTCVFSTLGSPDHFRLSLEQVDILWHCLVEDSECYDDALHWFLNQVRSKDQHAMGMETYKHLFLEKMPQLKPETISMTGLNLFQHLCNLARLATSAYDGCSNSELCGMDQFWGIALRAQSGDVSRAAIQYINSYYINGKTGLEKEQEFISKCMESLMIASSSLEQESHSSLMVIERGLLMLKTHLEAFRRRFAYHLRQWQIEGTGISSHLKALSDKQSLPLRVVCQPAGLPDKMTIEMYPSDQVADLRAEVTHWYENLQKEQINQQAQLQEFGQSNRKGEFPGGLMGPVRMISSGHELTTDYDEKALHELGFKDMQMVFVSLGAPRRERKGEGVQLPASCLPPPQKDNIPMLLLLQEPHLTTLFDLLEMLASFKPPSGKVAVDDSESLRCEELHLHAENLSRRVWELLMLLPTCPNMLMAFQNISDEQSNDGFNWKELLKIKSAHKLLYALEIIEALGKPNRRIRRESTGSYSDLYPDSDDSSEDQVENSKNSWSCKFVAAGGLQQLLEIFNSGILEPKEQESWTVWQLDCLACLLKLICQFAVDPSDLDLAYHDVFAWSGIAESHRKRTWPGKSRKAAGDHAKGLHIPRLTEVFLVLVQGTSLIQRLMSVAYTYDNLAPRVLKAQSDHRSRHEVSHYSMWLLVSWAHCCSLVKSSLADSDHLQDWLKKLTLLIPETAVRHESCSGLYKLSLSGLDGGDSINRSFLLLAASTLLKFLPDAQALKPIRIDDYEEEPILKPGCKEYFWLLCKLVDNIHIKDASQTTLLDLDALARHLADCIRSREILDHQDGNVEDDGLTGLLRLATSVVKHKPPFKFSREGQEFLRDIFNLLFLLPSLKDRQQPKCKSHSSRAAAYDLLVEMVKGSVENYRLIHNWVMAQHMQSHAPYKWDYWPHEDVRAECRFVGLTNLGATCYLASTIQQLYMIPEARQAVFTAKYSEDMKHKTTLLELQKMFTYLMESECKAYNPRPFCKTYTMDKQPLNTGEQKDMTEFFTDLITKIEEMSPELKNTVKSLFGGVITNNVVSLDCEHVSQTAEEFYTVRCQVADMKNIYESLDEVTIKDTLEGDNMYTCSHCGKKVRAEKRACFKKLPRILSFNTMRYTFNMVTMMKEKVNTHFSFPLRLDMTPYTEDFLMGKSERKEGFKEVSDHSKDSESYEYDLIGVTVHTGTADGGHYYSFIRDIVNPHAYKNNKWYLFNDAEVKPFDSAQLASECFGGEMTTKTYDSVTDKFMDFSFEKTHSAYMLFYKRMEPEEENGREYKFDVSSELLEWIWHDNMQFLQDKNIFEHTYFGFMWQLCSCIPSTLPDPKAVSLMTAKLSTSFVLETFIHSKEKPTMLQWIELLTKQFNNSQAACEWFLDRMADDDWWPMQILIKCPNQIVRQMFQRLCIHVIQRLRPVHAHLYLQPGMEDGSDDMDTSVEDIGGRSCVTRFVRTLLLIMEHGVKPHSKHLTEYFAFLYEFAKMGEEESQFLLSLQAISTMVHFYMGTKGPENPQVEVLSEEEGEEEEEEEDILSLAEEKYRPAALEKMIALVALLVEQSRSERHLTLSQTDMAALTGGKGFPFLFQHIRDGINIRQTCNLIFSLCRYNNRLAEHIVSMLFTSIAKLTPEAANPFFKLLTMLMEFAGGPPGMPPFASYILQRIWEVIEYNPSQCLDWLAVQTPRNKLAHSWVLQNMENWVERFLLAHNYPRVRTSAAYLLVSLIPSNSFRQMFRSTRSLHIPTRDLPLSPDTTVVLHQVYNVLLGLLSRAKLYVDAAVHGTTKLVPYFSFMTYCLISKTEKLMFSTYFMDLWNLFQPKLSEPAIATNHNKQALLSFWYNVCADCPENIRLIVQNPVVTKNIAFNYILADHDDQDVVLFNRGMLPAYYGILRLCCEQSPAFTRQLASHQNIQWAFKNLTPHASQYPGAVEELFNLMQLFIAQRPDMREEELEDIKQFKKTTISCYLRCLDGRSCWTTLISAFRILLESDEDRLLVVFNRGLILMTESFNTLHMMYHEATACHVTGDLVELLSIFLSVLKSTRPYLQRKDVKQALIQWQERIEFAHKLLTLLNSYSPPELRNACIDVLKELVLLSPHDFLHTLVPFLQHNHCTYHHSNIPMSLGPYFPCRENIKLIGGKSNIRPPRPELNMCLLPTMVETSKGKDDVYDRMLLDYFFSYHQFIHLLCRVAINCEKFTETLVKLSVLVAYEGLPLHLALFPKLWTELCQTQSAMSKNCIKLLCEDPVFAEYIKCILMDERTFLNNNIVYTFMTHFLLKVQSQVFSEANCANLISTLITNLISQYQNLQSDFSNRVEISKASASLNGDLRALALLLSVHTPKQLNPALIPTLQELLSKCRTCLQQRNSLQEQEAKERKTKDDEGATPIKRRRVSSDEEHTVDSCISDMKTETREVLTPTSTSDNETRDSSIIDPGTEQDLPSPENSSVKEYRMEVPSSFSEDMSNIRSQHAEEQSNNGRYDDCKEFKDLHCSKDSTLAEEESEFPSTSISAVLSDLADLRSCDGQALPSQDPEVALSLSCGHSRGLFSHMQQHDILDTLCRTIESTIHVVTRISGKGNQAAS

CC1CCc2onc(CNC(=O)CCl)c2C1 (stereo not given)
inactive: USP34 0.0236 | USP36 0.0286 | USP38 0.0155 | USP39 0.358 | USP4 0.094
